Test [1] can be described thus: qHTS assay to identify small molecule antagonists of the glucocorticoid receptor (GR) signaling pathway - cell viability counter screen (AID 720693). Further: nearly all actives have a fitted effect of over 55% in size. Further: potency means the concentration at half of the fitted maximal effect.
Test [2] is described as follows: qHTS assay for identifying genotoxic compounds that show differential cytotoxicity against isogenic chicken DT40 cell lines with known DNA damage response pathways - wild type cell line (AID 743012). Further: nearly all actives have a fitted effect of over 60% in size. Further: potency means the concentration at half of the fitted maximal effect. The gist of the method: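 Endpoint: CellTiter-Glo luminescence, 30 min RT. Cells: wild type DT40, 300/well. Exposure: compounds in DMSO, 40 h, 37 C/5% CO2, after ~0.5 h pre-incubation.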

A short description of test [3]: qHTS assay for identifying genotoxic compounds that show differential cytotoxicity against isogenic chicken DT40 cell lines with known DNA damage response pathways - Rev3 mutant cell line (AID 743014). Further: nearly all actives have a fitted effect of over 55% in size. Further: potency means the concentration at half of the fitted maximal effect.
Test [4] in a line: qHTS assay for identifying genotoxic compounds that show differential cytotoxicity against isogenic chicken DT40 cell lines with known DNA damage response pathways - Rad54/Ku70 mutant cell line (AID 743015). Further: nearly all actives have a fitted effect of over 60% in size. Further: potency means the concentration at half of the fitted maximal effect.
The nature of test [5]: qHTS assay to identify small molecule antagonists of the androgen receptor (AR) signaling pathway - cell viability counter screen (AID 743033; further: nearly all actives have a fitted effect of over 45% in size; further: potency means the concentration at half of the fitted maximal effect).
Test [6] can be described thus: qHTS assay to identify small molecule antagonists of the androgen receptor (AR) signaling pathway using the MDA cell line - cell viability counter screen (AID 743041; further: nearly all actives have a fitted effect of over 45% in size; further: potency means the concentration at half of the fitted maximal effect). In outline:
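qHTS viability read-out; MDA-kb2 AR-luc; R1881-stimulated; 16 h exposure at 37C, 0% CO2; CellTiter-Fluor, 30 min; fluorescence intensity.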

The nature of test [7]: qHTS assay to identify small molecule antagonists of the thyroid receptor (TR) signaling pathway - cell viability counter screen (AID 743064). Further: nearly all actives have a fitted effect of over 50% in size. Further: potency means the concentration at half of the fitted maximal effect. In outline:
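Rat GH3 pituitary tumor cells stably expressing two TR response elements driving luciferase were plated, rested 4 h, then dosed with library compounds and T3 (1 nM final). After 23.5 h at 37 °C, CellTiter-Fluor was added for 30 min and fluorescence recorded.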

Test [8] is described as follows: qHTS assay to identify small molecule antagonists of the estrogen receptor alpha (ER-alpha) signaling pathway - cell viability counter screen (AID 743074; calls by dose curve; further: nearly all actives have a fitted effect of over 45% in size).
A short description of test [9]: qHTS assay to identify small molecule antagonists of the estrogen receptor alpha (ER-alpha) signaling pathway using the BG1 cell line - cell viability counter screen (AID 743081).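 Further: compound given together with 17beta-estradiol as the ER stimulus; nearly all actives have a fitted effect of over 45% in size.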 Further: potency means the concentration at half of the fitted maximal effect.
The next test has as its target Aromatase (Homo sapiens) (UniProt P11511). Put plainly: qHTS assay to identify aromatase inhibitors (AID 743083). Further: nearly all actives have a fitted effect of over 55% in size. Further: potency means the concentration at half of the fitted maximal effect.
The nature of test [10]: qHTS assay to identify small molecule antagonists of the thyroid receptor (TR) signaling pathway (AID 743065). Further: nearly all actives have a fitted effect of over 55% in size. Further: potency means the concentration at half of the fitted maximal effect. In outline: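 GH3.TRE-Luc rat pituitary cells carrying two TR response elements driving luciferase were plated for 4 h, given compound plus 1 nM T3 (final), and incubated 23.5 h at 37 C. ONE-Glo luminescence measured reporter inhibition; CellTiter-Fluor fluorescence tracked cytotoxicity.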

Test [11] concerns thyroid hormone receptor (rat, GH3 cells). The test can be described thus: qHTS assay to identify small molecule agonists of the thyroid receptor (TR) signaling pathway (AID 743066; calls by dose curve).
Test [12] has as its target Estrogen receptor (Homo sapiens) (UniProt P03372). The test can be described thus: qHTS assay to identify small molecule antagonists of the estrogen receptor alpha (ER-alpha) signaling pathway (AID 743069; active means well fitted curve in the direction sought with a large enough effect in the signal ratio in the repeat runs, not every such curve was filed as active; inconclusive means weak or mixed curves, or effect the other way; inactive means no such curve, though single readings can be large or run the other way; the % refers to the signal ratio; further: potency means the concentration at half of the fitted maximal effect). The gist of the method:
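Screening used a UAS-driven beta-lactamase reporter integrated into HEK293 cells expressing ER-alpha, stimulated with 17beta-estradiol alongside test compounds over 18 hr at 37C; signal came from LiveBLAzer B/G FRET fluorescence.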

For test [13] the target is unchanged. Put plainly: qHTS assay to identify small molecule agonists of the estrogen receptor alpha (ER-alpha) signaling pathway (AID 743075; calls by dose curve; further: potency means the concentration at half of the fitted maximal effect).
Test [14] has the same target. Put plainly: qHTS assay to identify small molecule agonists of the estrogen receptor alpha (ER-alpha) signaling pathway using the BG1 cell line (AID 743079). Further: nearly all actives have a fitted effect of over 20% in size. Further: potency means the concentration at half of the fitted maximal effect.
Test [15] in a line: qHTS assay to identify small molecule antagonists of the estrogen receptor alpha (ER-alpha) signaling pathway using the BG1 cell line (AID 743080; calls by dose curve;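 further: BG1 cells stimulated with 17beta-estradiol alongside compound; nearly all actives have a fitted effect of over 25% in size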; further: potency means the concentration at half of the fitted maximal effect). In outline: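 Endogenous full-length ER-alpha in BG1-Luc-4E2 cells drives a stably integrated 4×ERE luciferase gene; compounds were tested against 17beta-estradiol over 21.5 h, with luminescence and multiplexed viability fluorescence recorded.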

Several values for one entry are separate records, joined by “and”; a condition that tells them apart may be missing. Identical values can stand only once. A structure can be active in one record and inactive in another. Activity calls are given as the source filed them. Unless noted, the call rests on the fitted dose curve; in most records, active means well fitted curve in the direction sought with a large enough effect in the repeat runs; inconclusive means weak or mixed curves; inactive means no such curve, though single readings can be large; an effect the other way counts as inactive or inconclusive.

Chain of Aromatase (Homo sapiens) (P11511 whole entry, looked up): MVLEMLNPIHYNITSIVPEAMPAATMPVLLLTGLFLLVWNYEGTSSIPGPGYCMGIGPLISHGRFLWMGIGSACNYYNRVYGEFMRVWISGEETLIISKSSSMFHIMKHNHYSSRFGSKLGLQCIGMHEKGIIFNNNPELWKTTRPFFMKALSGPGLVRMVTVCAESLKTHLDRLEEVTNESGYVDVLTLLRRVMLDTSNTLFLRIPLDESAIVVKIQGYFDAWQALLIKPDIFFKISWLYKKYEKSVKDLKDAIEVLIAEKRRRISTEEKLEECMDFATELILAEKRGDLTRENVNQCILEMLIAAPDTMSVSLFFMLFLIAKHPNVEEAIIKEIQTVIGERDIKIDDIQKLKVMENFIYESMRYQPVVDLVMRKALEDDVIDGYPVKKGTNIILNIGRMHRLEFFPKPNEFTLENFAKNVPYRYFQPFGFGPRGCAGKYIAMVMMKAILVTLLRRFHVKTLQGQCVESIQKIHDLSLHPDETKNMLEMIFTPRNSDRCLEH
Chain of Estrogen receptor (Homo sapiens) (P03372 whole entry, looked up): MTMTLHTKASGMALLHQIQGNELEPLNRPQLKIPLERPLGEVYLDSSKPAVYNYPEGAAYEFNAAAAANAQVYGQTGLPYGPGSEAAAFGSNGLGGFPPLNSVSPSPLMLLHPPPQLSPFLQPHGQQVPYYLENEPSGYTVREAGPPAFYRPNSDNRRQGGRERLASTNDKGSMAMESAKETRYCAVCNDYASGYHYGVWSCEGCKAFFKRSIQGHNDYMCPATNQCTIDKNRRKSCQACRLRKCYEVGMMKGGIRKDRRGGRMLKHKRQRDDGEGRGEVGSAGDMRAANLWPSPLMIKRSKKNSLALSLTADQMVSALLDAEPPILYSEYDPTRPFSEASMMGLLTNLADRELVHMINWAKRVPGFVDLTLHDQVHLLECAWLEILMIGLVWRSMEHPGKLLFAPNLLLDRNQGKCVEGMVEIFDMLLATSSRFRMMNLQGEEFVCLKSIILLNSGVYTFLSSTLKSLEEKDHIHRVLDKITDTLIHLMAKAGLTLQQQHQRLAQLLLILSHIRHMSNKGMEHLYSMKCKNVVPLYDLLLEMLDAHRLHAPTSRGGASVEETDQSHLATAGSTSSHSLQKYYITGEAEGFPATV

Consider `O=C(O)CC(Cl)C(=O)O` (centres undefined), for which the Potency result in test [1], in [2], in test [3], in test [4], in test [5] and in [6] was “inactive” each time. The Potency result (in test [7]; in [8]; in test [9]; in the test with Aromatase (Homo sapiens)) was “inactive” throughout.
Consider `O=C(N[C@H](c1ccccc1)[C@@H]1CN2CCC1CC2)c1c(Cl)ccc(C(F)(F)F)c1Cl`, for which the Potency result in test [1], in test [5], in [6] and in test [8] was “inactive” in each case. The Potency in [2] is 22 µM (active); in test [3], 39.2 µM (active); in test [4], 24.7 µM (active); in [7], 15.6 µM (active); in test [10], 39.2 µM (active).
Take `COc1c(C(C)(C)C)cc([N+](=O)[O-])c(C)c1[N+](=O)[O-]`: the Potency entry in test [1], in test [2], in test [3], in test [4], in test [5] and in test [6] was “inactive” throughout. The Potency entry in test [7], in test [11], in [12], in [8], in test [14] and in test [15] was “inactive” throughout. The Potency result in test [9] was “inactive”. Moreover, in test [13], the Potency is 48.6 µM [activator] (active).
On to `ClCc1ccccc1`, for which the Potency entry in test [1], in test [2], in [3], in test [4], in [5] and in [7] was “inactive” in each case. The Potency entry in test [10], in [11], in [12], in test [8], in test [13] and in test [14] was “inactive” in each case. Further, the Potency entry (in test [15]; in [9]; with Aromatase (Homo sapiens)) was “inactive” each time.
For the compound `COC(=O)C(Cl)C(=O)OC`, the Potency entry in test [1], in [2], in test [3], in test [4], in test [5] and in test [7] was “inactive” throughout. Moreover, the Potency result in test [10], in [11], in test [12], in test [8], in [13] and in [14] was “inactive” in each case. The Potency entry (in test [9]; with Aromatase (Homo sapiens)) was “inactive” in each case.
Consider `O=C(NC(=O)c1c(F)cccc1F)Nc1ccc(OC(F)(F)C(F)OC(F)(F)F)c(Cl)c1` (centres undefined), for which the Potency entry in test [1], in test [5], in test [7], in [10], in [11] and in test [8] was “inactive” throughout. The Potency result (in [14]; in [15]; in test [9]; with Aromatase (Homo sapiens)) was “inactive” in each case. Moreover, the Potency in [2] is 6.68 µM (active); in test [3], 4.22 µM (active); in test [4], 1.06 µM (active).
`CC(=O)CCC(C)=O`: the Potency result in [1], in test [2], in test [3], in test [4], in [5] and in test [7] was “inactive” throughout. For the same compound, the Potency entry in test [10], in test [11], in test [12], in test [8], in test [13] and in [14] was “inactive” throughout. Besides, the Potency entry (in test [15]; in test [9]; with Aromatase (Homo sapiens)) was “inactive” in each case.
Turning to `CC(C)(C)c1cc([N+](=O)[O-])cc([N+](=O)[O-])c1O`, the Potency in test [1] was 1.09 µM (active); in [2] it was 19.3 µM (active); in [3], 21.6 µM (active); in test [4] it was 19.3 µM (active); in [5], 13.8 µM (active); in test [6], 24.3 µM (active). In addition, the Potency in test [7] was 8.61 µM (active); in [10], 3.43 µM (active); in test [9] it was 21.6 µM (active); with Aromatase (Homo sapiens), 15.3 µM (active).
Regarding `COC(=O)C(Br)CBr` (centres undefined), the Potency entry in [1], in [2], in [3], in test [4], in test [5] and in [6] was “inactive” throughout. For the same compound, the Potency entry in [7], in [10], in test [12], in test [8], in [13] and in [14] was “inactive” in each case. The Potency entry (in [15]; in test [9]; in the test with Aromatase (Homo sapiens)) was “inactive” in each case.
On to `O=C(O)C(F)(F)C(F)(F)C(F)(F)C(F)(F)C(F)(F)C(F)(F)C(F)(F)C(F)(F)C(F)(F)F`, for which the Potency entry in test [1], in test [2], in test [3], in test [4], in [5] and in [6] was “inactive” throughout. Moreover, the Potency result in [10], in [11], in [8], in test [13], in [14] and in [15] was “inactive” each time. Moreover, the Potency entry (in [9]; with Aromatase (Homo sapiens)) was “inactive” in each case. Besides, the Potency in test [12] was 15.5 µM [inhibitor] (active).
Take `Cn1sc(Cl)cc1=O`: the Potency entry in test [1], in test [5], in [6], in test [11], in [12] and in [8] was “inactive” throughout. The Potency result (in test [13]; in test [14]; in [15]; in test [9]; with Aromatase (Homo sapiens)) was “inactive” each time. The Potency entry in test [2] is “inactive and 19.3 µM (active)”; in test [3], “inactive and 21.7 µM (active)”; in test [4] it was “inactive and 54.5 µM (active)”; in test [7], 68.6 µM (active).
Regarding `C(=NC1CCCCC1)=NC1CCCCC1`, the Potency result in [1], in [5], in test [6], in test [11], in test [8] and in test [13] was “inactive” each time. The Potency result is “inactive and 15.4 µM (active)” in [2]; “inactive and 21.7 µM (active)” in test [3]; “inactive and 3.06 µM (active)” in test [4]; “inactive and 27.3 µM (active)” in [7]; “inactive and 3.89 µM [inconclusive] (active)” in test [12]; 13.8 µM (active) and inactive in test [14]. For the same compound, the Potency is 2.45 µM (active) and 2.43 µM (active) in [15]; “inactive and 1.37 µM (active)” with Aromatase (Homo sapiens).

(Values after PubChem BioAssay (Tox21).)
